Out of some 69,000 compounds screened, about 8,600 (12%) showed an effect of 50% or more. This is one part of a sample in which strong results are shown more often than they occur.
What follows are compounds tested on Plasmodium berghei (assay: Screen against P. berghei liver stage (PbLuc), transformed with Luciferase, at 10uM). Details: tested at 10 uM.
Format: functional, HepG2
`COc1ccc(NC(=O)NCC(O)c2ccccc2F)c(OC)c1` (stereo unspecified) gave an INHIBITION of 3.15%.
In the case of `CCOc1ccc2[nH]c(=O)c(CN(C)CCc3cn[nH]c3)cc2c1`, the INHIBITION is reported as 54.4%.
In the case of `CC(C)c1cc(C(F)(F)F)n2nc(C3CCN(S(C)(=O)=O)C3)cc2n1` (stereo unspecified), the INHIBITION is reported as 43.05%.
`Nc1cc(CCC2CN(Cc3cccc(C(=O)O)c3)CCO2)ccn1` (stereo unspecified) showed an INHIBITION of 45.6%.
With `CCN(Cc1ccc2cccc(O)c2n1)CC1CCCO1` (stereo unspecified) the INHIBITION was -13.5%.
With `N#CCSCCCN1CCN(C(=O)c2ccccc2F)CC1` the INHIBITION was 69.7%.
`CS(=O)(=O)N1C[C@@H](C(=O)Nc2cnccn2)C[C@H]2OCC[C@H]21` showed an INHIBITION of 39.3%.
`CS(=O)(=O)N1CC(c2ncn3ccccc23)C1` gave an INHIBITION of 70.4%.
Compound `Cc1n[nH]c(NC(=O)c2ccc(COCC(F)(F)F)cc2)c1C` has an INHIBITION of 52.5%.
Compound `CC(C)n1nc2c(cc1=O)CN(Cc1nc(-c3ccoc3)no1)CC2` has an INHIBITION of 77.9%.
With `Cc1ccc(NCc2cncc3c2CCN(Cc2ccccn2)C3)nn1` the INHIBITION was -30.7%.
With `CC(CN1CCOCC1)NC(=O)NCCc1ccc(Cl)s1` (stereo unspecified) the INHIBITION was 53.4%.
Work on `COCCC(=O)N1CCC2(CN(Cc3ccc(OC)c(F)c3)C2)C1` yielded an INHIBITION of -44.8%.
In the case of `CNC(=O)CCNC(=O)Nc1cccc(Cl)c1SC(F)F`, the INHIBITION is reported as 60.3%.
Compound `c1cnc(NCc2nnn3c2CN(CC2CC2)CCC3)nc1` has an INHIBITION of 10.6%.
With `CCn1c(C(=O)N2CCN(CC(C)O)CC2)cc2ccccc21` (stereo unspecified) the INHIBITION was 35.7%.
Work on `O=C(CN(CC(O)c1ccc(F)cc1)C1CC1)NC(C1CC1)C1CC1` (stereo unspecified) yielded an INHIBITION of 45.7%.
For `Cc1cnn(C2CCCN(C(=O)c3ccc4c(c3)CCC4)C2)c1` (stereo unspecified), the INHIBITION was 40.2%.
In the case of `Cc1nn(C)c2cnn(Cc3ccc(C(=O)NC4CC4)o3)c12`, the INHIBITION is reported as 16.8%.
Compound `O=C(Cn1nc(-c2ccc(F)cc2)oc1=O)NCc1ccncc1` has an INHIBITION of -6.79%.
With `Cc1ccccc1N1CCN(C(=O)c2cnn(C(C)C)c2)C(C)C1` (stereo unspecified) the INHIBITION was 12.1%.
Work on `CC(C)n1cnc2c(N3CCCC3)nc(C3CCNCC3)cc21` yielded an INHIBITION of -3.52%.
`Cn1ncc(NCc2cc(F)cc(F)c2)c(Cl)c1=O` was tested, and the INHIBITION was 8.48%.
In the case of `Cc1cccc(COc2ccc(C(C)NC(=O)CNC(N)=O)cc2)c1` (stereo unspecified), the INHIBITION is reported as 40.7%.
In the case of `CC(C)n1[nH]c(=O)c2c1NC(=O)CSC2c1ccc(OCC(N)=O)cc1` (stereo unspecified), the INHIBITION is reported as 6.83%.
`CN(CCC#N)C(=O)C(C)(C)Oc1ccc(C(N)=O)cc1` gave an INHIBITION of 25.3%.
For `Cc1cccc(CN2CCC3(CCN(c4cccnc4)C3=O)C2)n1` (stereo unspecified), the INHIBITION was 58.8%.
`Cc1ccc(NC2CCN(C(=O)CCc3ccccc3)CC2)nn1` was tested, and the INHIBITION was -26.6%.
With `COc1ccc(C(C)Nc2ncc(C(N)=O)cc2Cl)cc1OC` (stereo unspecified) the INHIBITION was -59.5%.
For `NC1CCc2nc(-c3cccnc3)nc(Nc3ccc(F)cc3)c2C1` (stereo unspecified), the INHIBITION was 63.85%.
`CCn1ccnc1CN1CCN(Cc2cnc(C)cn2)CC1C` (stereo unspecified) gave an INHIBITION of 13.2%.
`O=C(NCCNc1cc(N2CCCC2)ncn1)c1cnccn1` gave an INHIBITION of 19.2%.
In the case of `Cc1ccc(N2CC[C@]3(O)CCN(CCN4CCCC4=O)C[C@@H]3C2)nn1`, the INHIBITION is reported as -2.25%.
Compound `Cc1cc(C2CCN(S(=O)(=O)N(C)C)CC2)ccn1` has an INHIBITION of 9.05%.
`O=C(NCCCn1ccnc1)C1CCC(=O)N1Cc1cccs1` (stereo unspecified) showed an INHIBITION of 13.9%.
`Cc1nnc2n1CCN(c1nc3ccccc3o1)C2` showed an INHIBITION of 2.97%.
For `O=C(c1cn(-c2ccc(F)cc2)nn1)N1CCCC(n2cccn2)C1` (stereo unspecified), the INHIBITION was -73.2%.
Work on `CN(Cc1ccccn1)C(=O)c1nc(S(C)(=O)=O)n2ccccc12` yielded an INHIBITION of 36.85%.
With `CN(C(=O)c1ccc(C#N)cc1)c1nnc(C2CCOC2)s1` (stereo unspecified) the INHIBITION was -0.585%.
Work on `O=C1[C@@H]2CC[C@@H](CN(Cc3ccccc3OC(F)F)C2)N1CC1CC1` yielded an INHIBITION of 18.5%.
`CC(C)c1cc(N2CCSCC2)n2nccc2n1` gave an INHIBITION of -6.03%.
`O=S(=O)(NCC1COc2ccccc2C1)N1CCCC1` (stereo unspecified) was tested, and the INHIBITION was -30%.
With `Cc1nc(CN(C)C(=O)C2CC(=O)N(c3cccc(O)c3)C2)cs1` (stereo unspecified) the INHIBITION was 7.6%.
`O=C(NCCNc1cnccn1)N1CCCC1` showed an INHIBITION of 19.4%.
`CC(C)CC(=O)N1CC[C@H]2N(C)CC[C@@]2(C(=O)Nc2ccccc2)CC1` was tested, and the INHIBITION was 42.5%.
`CC(Cn1ccnc1)NC(=O)C1(c2ccccc2)CC1` (stereo unspecified) gave an INHIBITION of 46.2%.
Compound `Cc1cccc(OCCCNC(=O)NC(C)c2nncn2C)c1` (stereo unspecified) has an INHIBITION of 15.9%.
Work on `CCc1nc(CN2CCCN(Cc3cnn(C)c3)CC2)no1` yielded an INHIBITION of 35.5%.
`NS(=O)(=O)CCCNC(=O)C1(c2cccc(Cl)c2)CC1` showed an INHIBITION of 11.8%.
`Cc1cnn(CC2CCCCN2C(=O)c2ccc3c(c2)nnn3C)c1` (stereo unspecified) showed an INHIBITION of -17.8%.
Compound `O=C(c1ccon1)N1CCCC(n2cncn2)C1` (stereo unspecified) has an INHIBITION of 9.82%.
In the case of `CCn1c(C)nnc1SCCn1cc(-c2ncc[nH]2)nn1`, the INHIBITION is reported as 7.1%.
Work on `Cc1nn(-c2ncnc3[nH]cnc23)c2c1C(CC(C)C)CC(=O)N2` (stereo unspecified) yielded an INHIBITION of -4.35%.
Work on `COc1nn(C)c2c1CCCN(S(=O)(=O)c1cccc(F)c1)C2` yielded an INHIBITION of -31.3%.
Compound `c1ccc(CCCN2CCN(c3ccc4nncn4n3)CC2)cc1` has an INHIBITION of 74.7%.
`O=C(CCNc1ncccn1)Nc1cc(C(F)(F)F)c[nH]c1=O` showed an INHIBITION of -1.7%.
